Usually inhibition stands for the change of the read-out against control, counted positive when it falls.

This note sets out measurements from PubChem BioAssay.

A number with no mark means an inactive call. For some of these results: Measured potencies and affinities stand elsewhere. Activity calls are given as the source filed them. Unless noted, how the calls were made is not given here.

Assay [1] can be described thus: antimalarial activity against Dd2 strain (AID 2302;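 active means growth inhibition above 50% at the single 2 µM test dose, taken to imply half-maximal potency below 2 µM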;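 further: 0% = DMSO untreated growth and 100% = chloroquine plus artemisinin killed control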). The conditions noted are these: P. falciparum Dd2 in RBCs, LDH growth readout, 72 h; at 2 µM; active compounds read high.
Assay [2] is described as follows: HepG2 cytotoxicity, primary screen, cytotoxicity control for P. falciparum antimalarial project, cell-based, ATP luminescence (AID 2303;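 active means inhibition above 50%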;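 further: 0% = DMSO wells and 100% = digitonin-killed cells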). The conditions noted are these: HepG2 viability, 24-48 h, at 10 µM, active compounds read high.
For assay [3], the target named is L-lactate dehydrogenase (Plasmodium falciparum (isolate CDC / Honduras)) (UniProt Q27743). Nature of the assay: PfLDH activity inhibition – cell lysate, 3D7 strain, counter-screen for P. falciparum growth inhibition project (AID 2304).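 Further: 0% = vehicle and 100% = reference inhibitor.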 The following applies: P. falciparum 3D7 crude extract, LDH APAD/NBT absorbance; at 2 µM; active compounds read high.
L-lactate dehydrogenase (Plasmodium falciparum (isolate CDC / Honduras)), sequence (Q27743 whole entry, looked up): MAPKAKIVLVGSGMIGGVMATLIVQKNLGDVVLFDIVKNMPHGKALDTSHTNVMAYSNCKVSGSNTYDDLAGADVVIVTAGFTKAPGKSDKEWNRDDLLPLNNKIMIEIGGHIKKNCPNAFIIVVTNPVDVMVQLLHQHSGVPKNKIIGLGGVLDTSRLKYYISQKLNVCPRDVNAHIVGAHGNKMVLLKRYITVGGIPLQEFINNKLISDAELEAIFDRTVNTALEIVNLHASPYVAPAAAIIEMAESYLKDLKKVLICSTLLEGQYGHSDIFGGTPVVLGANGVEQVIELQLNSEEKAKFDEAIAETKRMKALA
Assay [4] can be described thus: inhibition of 3D7 malaria parasite growth – strain 3D7 (AID 2306).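 Further: 0% = DMSO wells and 100% = chloroquine plus artemisinin control wells.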 The following applies: P. falciparum 3D7 erythrocytic growth, LDH absorbance, 72 h; at 2 µM; active compounds read high.
Assay [5] has as its target Calcium-dependent protein kinase 1 (Plasmodium falciparum (isolate 3D7)) (UniProt P62344). The assay is described as follows: PfCDPK1 kinase inhibitors, biochemical, TCAMS library (AID 1159585; cut-off not given, nearly all actives have IC50 up to about 0.98 µM;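 further: inhibitors leave more ATP so luminescence rises with inhibition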). The following applies: recombinant PfCDPK1, Kinase-Glo ATP depletion luminescence.
Assay [6] deals with Plasmodium falciparum protein kinase 6 (PK6, PF3D7_1337100) (UniProt Q8IDW1). The assay is described as follows: PfPK6 kinase inhibitors, biochemical, TCAMS library (AID 1159586). The conditions noted are these: recombinant PfPK6, Kinase-Glo ATP depletion luminescence.
Plasmodium falciparum protein kinase 6 (PK6, PF3D7_1337100), sequence (Q8IDW1 1-305): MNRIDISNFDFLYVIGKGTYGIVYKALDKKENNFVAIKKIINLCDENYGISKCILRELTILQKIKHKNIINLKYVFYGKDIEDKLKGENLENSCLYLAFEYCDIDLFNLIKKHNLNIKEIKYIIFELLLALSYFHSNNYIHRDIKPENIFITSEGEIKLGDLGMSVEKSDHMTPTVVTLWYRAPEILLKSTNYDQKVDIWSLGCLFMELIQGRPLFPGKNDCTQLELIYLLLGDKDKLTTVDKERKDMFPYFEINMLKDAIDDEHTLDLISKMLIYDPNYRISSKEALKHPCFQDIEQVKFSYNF
Assay [7] concerns the target Protein kinase 7 (PK7), Plasmodium falciparum 3D7 (PF3D7_0213400) (UniProt Q7YTF7). Nature of the assay: inhibition of Plasmodium PK7 catalytic activity – biochemical, TCAMS antimalarial set, Kinase-Glo luminescence (AID 1159587). The conditions noted are these: recombinant PfPK7, Kinase-Glo ATP depletion luminescence.
Assay [8] has as its target Calcium-dependent protein kinase 4 (Plasmodium falciparum (isolate 3D7)) (UniProt Q8IBS5). The assay is described as follows: PfCDPK4 kinase inhibitors, biochemical, TCAMS library (AID 1159588; cut-off not given, nearly all actives have IC50 up to about 0.91 µM). The following applies: recombinant PfCDPK4, Kinase-Glo ATP depletion luminescence. A general note: Kinase-Glo measures the ATP left after a reaction by luminescence.

Calcium-dependent protein kinase 1 (Plasmodium falciparum (isolate 3D7)), sequence (P62344 whole entry, looked up): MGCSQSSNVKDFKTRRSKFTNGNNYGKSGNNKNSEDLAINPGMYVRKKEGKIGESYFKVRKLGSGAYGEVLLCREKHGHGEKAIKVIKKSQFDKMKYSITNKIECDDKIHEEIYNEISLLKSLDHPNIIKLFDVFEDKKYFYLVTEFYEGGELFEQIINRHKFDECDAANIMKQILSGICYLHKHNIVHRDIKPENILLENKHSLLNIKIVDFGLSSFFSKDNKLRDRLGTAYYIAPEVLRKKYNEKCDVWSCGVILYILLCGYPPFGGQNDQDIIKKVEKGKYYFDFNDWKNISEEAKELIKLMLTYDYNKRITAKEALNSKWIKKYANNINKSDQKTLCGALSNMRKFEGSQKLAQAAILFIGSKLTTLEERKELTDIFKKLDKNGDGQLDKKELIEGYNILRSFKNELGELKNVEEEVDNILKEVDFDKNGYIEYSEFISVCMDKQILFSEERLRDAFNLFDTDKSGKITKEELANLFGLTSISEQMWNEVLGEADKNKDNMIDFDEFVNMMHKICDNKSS
Calcium-dependent protein kinase 4 (Plasmodium falciparum (isolate 3D7)), sequence (Q8IBS5 whole entry, looked up): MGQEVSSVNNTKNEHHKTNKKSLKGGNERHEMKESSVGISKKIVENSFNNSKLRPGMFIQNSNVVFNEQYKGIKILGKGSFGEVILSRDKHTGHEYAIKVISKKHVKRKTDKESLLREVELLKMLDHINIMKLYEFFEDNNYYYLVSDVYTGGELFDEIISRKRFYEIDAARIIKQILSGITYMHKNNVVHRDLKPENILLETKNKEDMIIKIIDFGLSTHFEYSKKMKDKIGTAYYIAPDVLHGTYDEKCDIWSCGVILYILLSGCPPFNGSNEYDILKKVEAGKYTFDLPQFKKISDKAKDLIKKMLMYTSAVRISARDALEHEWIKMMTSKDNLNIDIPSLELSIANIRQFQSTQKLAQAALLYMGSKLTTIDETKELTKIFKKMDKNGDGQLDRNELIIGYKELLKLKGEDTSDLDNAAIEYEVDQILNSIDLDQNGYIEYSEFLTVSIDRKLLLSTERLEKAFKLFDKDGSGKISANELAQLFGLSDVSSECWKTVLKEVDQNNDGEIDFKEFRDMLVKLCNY
Protein kinase 7 (PK7), Plasmodium falciparum 3D7 (PF3D7_0213400), sequence (Q7YTF7 1-343): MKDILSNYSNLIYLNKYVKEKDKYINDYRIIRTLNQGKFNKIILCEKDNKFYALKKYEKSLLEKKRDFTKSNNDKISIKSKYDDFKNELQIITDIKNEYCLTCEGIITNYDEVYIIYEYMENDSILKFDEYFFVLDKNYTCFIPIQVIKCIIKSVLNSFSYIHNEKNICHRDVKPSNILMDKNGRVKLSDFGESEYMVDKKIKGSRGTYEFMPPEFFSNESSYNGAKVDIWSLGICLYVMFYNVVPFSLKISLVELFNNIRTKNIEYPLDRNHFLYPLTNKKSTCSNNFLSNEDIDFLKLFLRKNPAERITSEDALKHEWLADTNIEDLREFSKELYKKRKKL

Take `O=C(Nc1ccccc1)Nc1cccc(-c2nn3c(OCC4CCCCN4)cccc3c2-c2ccncc2)c1` (stereo not given): the growth inhibition in assay [1] was 82% (active); in assay [4], 97% (active). Further, the figures for the inhibition in assay [2] and in assay [3] were 9% and -7%, respectively. Moreover, the result in assay [5], in assay [6], in assay [7] and in assay [8] was inactive.

Turning to `O=C(Nc1cccc(OC2CCN(Cc3ccc(F)cc3)CC2)c1)c1ccc(C(F)(F)F)cc1`, the results for the growth inhibition in assay [1] and in assay [4] were 6% and 94% (active), respectively. Moreover, the inhibition in assay [2] is 28%; in assay [3] it was 3%. In addition, the outcome in assay [5], in assay [6], in assay [7] and in assay [8] was inactive.

In the case of `Cc1nc2ccccc2n1C1C[C@H]2CC[C@@H](C1)N2CCCC1(c2ccccc2)CCN(C(=O)OCc2ccccc2)CC1` (stereo not given in full), the results for the growth inhibition in assay [1] and in assay [4] were 29% and 90% (active), respectively. For the same compound, the results for the inhibition in assay [2] and in assay [3] were 46% and -4%, respectively. For the same compound, the result in assay [5], in assay [6], in assay [7] and in assay [8] was inactive.

In the case of `O=C(Nc1ccc(C(=O)N2CCN(CCN3CCN(c4cccc(C(F)(F)F)c4)CC3)CC2)cc1)c1ccc(C(F)(F)F)cc1`, the growth inhibition in assay [1] was 28%; in assay [4] it was 95% (active). The results for the inhibition in assay [2] and in assay [3] were 39% and 0%, respectively. The result in assay [5], in assay [6], in assay [7] and in assay [8] was inactive.

With `CCc1c(CCNCCCC(C)CCNCCc2ccc(OC)c(OC)c2CC)ccc(OC)c1OC` (stereo not given), the growth inhibition was 27% in assay [1] and 100% (active) in assay [4]. Also, the inhibition in assay [2] was 99% (active); in assay [3] it was 1%. Besides, the outcome in assay [5], in assay [6], in assay [7] and in assay [8] was inactive.

Turning to `CCOc1ccc(-c2nonc2NC(=O)c2cccc(Cl)c2)cc1OCC`, the figures for the growth inhibition in assay [1] and in assay [4] were 99% (active) and 100% (active), respectively. Besides, the inhibition in assay [2] was -5%; in assay [3], -8%. Besides, the result in assay [5], in assay [6], in assay [7] and in assay [8] was inactive.

Consider `O=C(Nc1ccc2c(c1)CCNCC2)Nc1ccc2ccccc2c1`, for which the growth inhibition in assay [1] was 23%; in assay [4], 84% (active). The inhibition in assay [2] is -6%; in assay [3] it was -1%. For the same compound, the result in assay [5], in assay [6], in assay [7] and in assay [8] was inactive.

Take `Nc1nc(N)c2c(ccc3nccc32)[nH]1`: the growth inhibition in assay [1] is -1%; in assay [4], 88% (active). The inhibition in assay [2] was 58% (active); in assay [3] it was 8%. Further, the result in assay [5], in assay [6], in assay [7] and in assay [8] was inactive.

For `Cc1cc(Cl)c(S(=O)(=O)N(C)c2ccccc2)cc1OCC(=O)NC1CCCCC1`, the values for the growth inhibition in assay [1] and in assay [4] were 94% (active) and 99% (active), respectively. The inhibition in assay [2] is 3%; in assay [3], -3%. Besides, the result in assay [5], in assay [6], in assay [7] and in assay [8] was inactive.

In the case of `O=c1cc(NCCCNCc2cn(S(=O)(=O)c3ccccc3)c3ccccc23)[nH]c2ccccc12`, the growth inhibition in assay [1] was 29%; in assay [4], 91% (active). In addition, the inhibition in assay [2] is 17%; in assay [3], -2%. In addition, the outcome in assay [5], in assay [6], in assay [7] and in assay [8] was inactive.

For `Cc1cccc2[nH]c(-c3ccc(-c4cccc(CNCCc5ccncc5)c4)s3)nc12`, the growth inhibition in assay [1] is 89% (active); in assay [4], 100% (active). The inhibition in assay [2] is 11%; in assay [3] it was 2%. Moreover, the outcome in assay [5], in assay [6], in assay [7] and in assay [8] was inactive.

On to `CC(C)N1CCN(CCCCNc2c3ccccc3nc3ccccc23)CC1`, for which the growth inhibition is -4% in assay [1] and 100% (active) in assay [4]. Besides, the results for the inhibition in assay [2] and in assay [3] were 38% and -6%, respectively. Further, the outcome in assay [5], in assay [6], in assay [7] and in assay [8] was inactive.

As for `Cc1nc2c(c(O)c1Cl)-c1ccc(Oc3cccc(C(F)(F)F)c3)cc1C2=O`, the growth inhibition is 95% (active) in assay [1] and 94% (active) in assay [4]. For the same compound, the inhibition was 25% in assay [2] and -6% in assay [3]. Also, the outcome in assay [5], in assay [6], in assay [7] and in assay [8] was inactive.

Turning to `O=C(Nc1ccc(-c2nc3ccccc3[nH]2)cc1)c1ccc(S(=O)(=O)N2CCc3ccccc32)cc1`, the growth inhibition in assay [1] is 34%; in assay [4], 102% (active). The values for the inhibition in assay [2] and in assay [3] were 32% and 3%, respectively. The result in assay [5], in assay [6], in assay [7] and in assay [8] was inactive.

Consider `COc1ccc(CNC(=O)c2cnc3c(O)cccc3c2Nc2cccc(NC(=O)c3ccc(-c4ccccc4)cc3)c2)cc1`, for which the growth inhibition in assay [1] was 83% (active); in assay [4] it was 90% (active). Besides, the inhibition was 42% in assay [2] and 6% in assay [3]. Further, the result in assay [5], in assay [6], in assay [7] and in assay [8] was inactive.

Consider `COc1cc2nc(NCCn3ccnc3C)nc(NCCc3ccccc3)c2cc1OC`, for which the figures for the growth inhibition in assay [1] and in assay [4] were 0% and 99% (active), respectively. Moreover, the inhibition in assay [2] is 21%; in assay [3] it was -6%. Further, the result in assay [5], in assay [6], in assay [7] and in assay [8] was inactive.

As to `CN1CCN(CCCN(Cc2csc(-c3ccc(CNCc4ccccc4)cc3)n2)C(=O)Nc2cc(Cl)cc(Cl)c2)CC1`, the figures for the growth inhibition in assay [1] and in assay [4] were 45% and 103% (active), respectively. For the same compound, the inhibition is 34% in assay [2] and -2% in assay [3]. Moreover, the result in assay [5], in assay [6], in assay [7] and in assay [8] was inactive.

For `COc1ccc(Cn2ncc3c4c(N)nc(N)nc4ccc32)cc1OC`, the growth inhibition in assay [1] was 95% (active); in assay [4], 94% (active). Further, the inhibition in assay [2] is 68% (active); in assay [3], 3%. For the same compound, the outcome in assay [5], in assay [6], in assay [7] and in assay [8] was inactive.

In the case of `COc1cccc(C2=CC(c3ccccc3)n3ncc(C(=O)Nc4ccc(Cl)cc4)c3N2)c1` (stereo not given), the figures for the growth inhibition in assay [1] and in assay [4] were 28% and 88% (active), respectively. Besides, the inhibition was 7% in assay [2] and -1% in assay [3]. The outcome in assay [5], in assay [6], in assay [7] and in assay [8] was inactive.

As for `NC(=O)C1CCN(Cc2cccc(-c3cccc(-c4nc5ccc(F)cc5[nH]4)c3)c2)CC1`, the growth inhibition in assay [1] is 7%; in assay [4] it was 100% (active). The inhibition in assay [2] was 15%; in assay [3], 3%. The result in assay [5], in assay [6], in assay [7] and in assay [8] was inactive.
